Results taken from PubChem BioAssay (NCATS).
Values without a mark were called inactive. Records with an inconclusive call do not appear. Entries that show only a call come without a potency. Calls of active or inactive are those of the source. Unless noted, calls come from the whole dose curve.

Key:
[1] = target: Androgen receptor (Homo sapiens) (UniProt P10275); experiment: qHTS assay for small molecule agonists of androgen receptor signaling (AID 588515; active = well fitted curve in the direction sought with a large enough effect in the signal ratio, with a control signal flat; the % refers to the signal ratio); settings: AR-UAS-bla HEK293, beta-lactamase ratio, agonist 16 h; activation: stronger effect = higher value
Chain of Androgen receptor (Homo sapiens) (P10275 whole entry, looked up): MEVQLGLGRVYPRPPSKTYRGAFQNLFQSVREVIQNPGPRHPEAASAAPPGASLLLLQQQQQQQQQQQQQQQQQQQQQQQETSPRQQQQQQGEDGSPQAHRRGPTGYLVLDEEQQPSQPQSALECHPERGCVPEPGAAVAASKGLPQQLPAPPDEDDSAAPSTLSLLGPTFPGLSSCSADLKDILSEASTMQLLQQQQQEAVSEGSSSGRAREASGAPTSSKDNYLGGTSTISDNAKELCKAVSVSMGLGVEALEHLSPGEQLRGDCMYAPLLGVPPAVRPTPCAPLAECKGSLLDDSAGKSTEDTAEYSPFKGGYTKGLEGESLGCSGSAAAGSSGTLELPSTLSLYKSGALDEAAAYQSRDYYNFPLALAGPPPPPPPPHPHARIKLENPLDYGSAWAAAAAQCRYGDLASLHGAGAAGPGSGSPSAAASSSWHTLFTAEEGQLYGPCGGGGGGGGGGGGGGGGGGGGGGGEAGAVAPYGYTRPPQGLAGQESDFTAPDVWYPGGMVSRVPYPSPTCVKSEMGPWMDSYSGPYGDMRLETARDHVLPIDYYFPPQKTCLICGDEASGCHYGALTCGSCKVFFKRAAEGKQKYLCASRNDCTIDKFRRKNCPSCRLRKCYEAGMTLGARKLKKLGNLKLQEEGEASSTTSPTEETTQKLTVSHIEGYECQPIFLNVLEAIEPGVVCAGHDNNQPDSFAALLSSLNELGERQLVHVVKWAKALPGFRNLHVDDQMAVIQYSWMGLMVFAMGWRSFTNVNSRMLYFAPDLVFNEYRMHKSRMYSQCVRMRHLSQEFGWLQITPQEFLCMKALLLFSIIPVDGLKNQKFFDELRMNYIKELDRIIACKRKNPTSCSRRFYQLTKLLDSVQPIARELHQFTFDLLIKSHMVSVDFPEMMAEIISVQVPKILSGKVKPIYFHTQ
Summary of the method: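 Stimulation of an AR-responsive β-lactamase reporter in GripTite HEK293 cells was measured after 16 h compound exposure at 37 °C, via CCF4 fluorescence after 2 h RT. EC50 from Hill fits, normalized to R1881 at 30 nM.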

[2] = target: Androgen receptor (Homo sapiens) (UniProt P10275); experiment: qHTS assay for small molecule antagonists of androgen receptor signaling (AID 588516; active = well fitted curve in the direction sought with a large enough effect in the signal ratio, with a control signal flat, not every such curve was filed as active; the % refers to the signal ratio)
Summary of the method: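 AR-UAS-bla GripTite HEK 293 cells (2000/well) treated with compound titrations plus 10 nM R1881 for 16 h at 37C. Beta-lactamase read by CCF4 FRET (460/530 nm); IC50 from Hill fits, normalized to R1881 and DMSO control wells.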

[3] = target: Bile acid receptor (Homo sapiens) (UniProt Q96RI1); experiment: qHTS assay for small molecule antagonists of farnesoid X receptor signaling (AID 588526)
Chain of Bile acid receptor (Homo sapiens) (Q96RI1 whole entry, looked up): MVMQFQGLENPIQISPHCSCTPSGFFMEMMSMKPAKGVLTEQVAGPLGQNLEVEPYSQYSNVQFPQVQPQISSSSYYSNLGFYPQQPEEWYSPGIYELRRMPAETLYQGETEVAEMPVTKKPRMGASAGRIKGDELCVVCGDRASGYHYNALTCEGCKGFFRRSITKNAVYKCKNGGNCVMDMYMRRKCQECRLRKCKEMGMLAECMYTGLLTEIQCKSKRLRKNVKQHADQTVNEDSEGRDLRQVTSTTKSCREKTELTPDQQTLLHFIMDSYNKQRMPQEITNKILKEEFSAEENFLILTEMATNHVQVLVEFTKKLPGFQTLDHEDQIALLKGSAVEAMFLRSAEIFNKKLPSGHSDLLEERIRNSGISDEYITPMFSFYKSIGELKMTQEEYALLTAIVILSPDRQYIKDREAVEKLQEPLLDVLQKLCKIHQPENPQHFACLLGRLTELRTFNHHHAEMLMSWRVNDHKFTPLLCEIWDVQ
Summary of the method: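 Beta-lactamase reporter antagonist mode: HEK293T FXR-UAS-bla cells, titrated compound, CDCA stimulation, 16 h 37 C, CCF4 dye 2 h RT. Data normalized to CDCA 50 uM and DMSO; Hill-fit IC50.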

[4] = target: Glucocorticoid receptor (Homo sapiens) (UniProt P04150); experiment: qHTS assay for small molecule agonists of glucocorticoid receptor signaling (AID 588532; active = well fitted curve in the direction sought with a large enough effect in the signal ratio, with a control signal flat; the % refers to the signal ratio); settings: HeLa MMTV-bla, beta-lactamase ratio, agonist, 18 h; stronger effect = higher value; percent of dexamethasone control, DMSO zero
Chain of Glucocorticoid receptor (Homo sapiens) (P04150 whole entry, looked up): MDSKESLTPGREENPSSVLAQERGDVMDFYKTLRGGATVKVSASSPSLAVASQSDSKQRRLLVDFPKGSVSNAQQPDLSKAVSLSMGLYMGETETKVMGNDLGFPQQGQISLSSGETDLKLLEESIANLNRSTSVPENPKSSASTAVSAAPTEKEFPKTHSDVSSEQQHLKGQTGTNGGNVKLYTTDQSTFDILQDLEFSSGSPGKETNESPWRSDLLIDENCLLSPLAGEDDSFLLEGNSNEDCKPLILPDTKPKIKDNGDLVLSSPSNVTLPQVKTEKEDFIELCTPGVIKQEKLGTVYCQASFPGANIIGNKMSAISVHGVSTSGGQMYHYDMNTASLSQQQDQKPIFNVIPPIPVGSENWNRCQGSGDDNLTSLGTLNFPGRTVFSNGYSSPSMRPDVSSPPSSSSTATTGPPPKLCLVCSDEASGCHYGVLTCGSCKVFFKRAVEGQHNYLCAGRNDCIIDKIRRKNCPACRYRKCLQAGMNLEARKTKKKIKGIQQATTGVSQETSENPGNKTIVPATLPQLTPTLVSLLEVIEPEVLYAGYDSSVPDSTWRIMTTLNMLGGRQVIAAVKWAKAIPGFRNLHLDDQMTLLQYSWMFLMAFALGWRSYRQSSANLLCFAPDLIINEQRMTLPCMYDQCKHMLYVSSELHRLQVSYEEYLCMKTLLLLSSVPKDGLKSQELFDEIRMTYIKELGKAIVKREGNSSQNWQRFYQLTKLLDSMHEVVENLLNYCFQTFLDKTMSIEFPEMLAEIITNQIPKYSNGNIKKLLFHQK
Summary of the method: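 Agonist-mode qHTS: GRE-driven beta-lactamase in HeLa cells exposed 18 h to titrated compounds (up to 92 uM), then CCF4 ratio read after 2 h at RT; Hill-fitted EC50, efficacy relative to 0.1 uM dexamethasone.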

[5] = target: Peroxisome proliferator-activated receptor gamma (Homo sapiens) (UniProt P37231); experiment: qHTS assay for small molecule antagonists of peroxisome proliferator-activated receptor gamma signaling (AID 588537; active = well fitted inhibition curve with a large enough effect in the signal ratio, with a control signal flat, not every such curve was filed as active; the % refers to the signal ratio;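 note: reporter cells co-stimulated with 50 nM rosiglitazone agonist during compound treatment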)
Chain of Peroxisome proliferator-activated receptor gamma (Homo sapiens) (P37231 whole entry, looked up): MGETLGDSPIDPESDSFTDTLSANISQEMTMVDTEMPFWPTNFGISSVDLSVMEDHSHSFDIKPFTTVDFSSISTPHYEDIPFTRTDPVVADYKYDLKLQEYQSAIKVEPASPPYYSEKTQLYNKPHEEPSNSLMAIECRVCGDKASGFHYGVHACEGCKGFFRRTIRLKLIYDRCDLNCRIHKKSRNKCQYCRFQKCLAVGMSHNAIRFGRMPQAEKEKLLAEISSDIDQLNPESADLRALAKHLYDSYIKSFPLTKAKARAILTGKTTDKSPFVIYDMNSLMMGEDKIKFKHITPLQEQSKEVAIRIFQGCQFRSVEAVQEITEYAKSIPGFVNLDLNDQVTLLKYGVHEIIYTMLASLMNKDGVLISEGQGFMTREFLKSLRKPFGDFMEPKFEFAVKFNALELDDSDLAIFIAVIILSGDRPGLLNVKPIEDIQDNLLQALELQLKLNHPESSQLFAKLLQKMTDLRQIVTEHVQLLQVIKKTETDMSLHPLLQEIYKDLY
Summary of the method: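 Antagonist-mode β-lactamase reporter screen run as a titration series. HEK293 PPARγ-UAS-bla cells are stimulated with rosiglitazone (50 nM final) for 16 h, then CCF4 is read at 460/530 nm. Data are scaled between DMSO and rosiglitazone and fitted to the Hill equation.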

[6] = target: Vitamin D3 receptor (Homo sapiens) (UniProt P11473); experiment: qHTS assay for small molecule antagonists of vitamin D receptor signaling (AID 588541);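 note: receptor activated by calcitriol during compound treatment; series mostly up to about 77 µM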
Chain of Vitamin D3 receptor (Homo sapiens) (P11473 whole entry, looked up): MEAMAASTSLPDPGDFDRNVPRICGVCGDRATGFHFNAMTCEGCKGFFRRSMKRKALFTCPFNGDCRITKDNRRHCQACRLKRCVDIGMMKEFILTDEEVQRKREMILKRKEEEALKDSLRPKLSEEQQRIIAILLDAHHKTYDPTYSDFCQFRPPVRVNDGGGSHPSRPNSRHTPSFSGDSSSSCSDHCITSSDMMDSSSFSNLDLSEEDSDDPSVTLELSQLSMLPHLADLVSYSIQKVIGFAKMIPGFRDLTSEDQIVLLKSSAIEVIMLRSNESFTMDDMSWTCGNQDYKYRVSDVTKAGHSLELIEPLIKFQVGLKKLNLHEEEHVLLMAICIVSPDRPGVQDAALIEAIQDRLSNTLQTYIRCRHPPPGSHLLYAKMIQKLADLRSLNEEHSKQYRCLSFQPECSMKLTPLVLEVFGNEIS
Summary of the method: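 Antagonist-mode beta-lactamase reporter assay: HEK293T VDR-UAS-bla cells were exposed to titrated compound alongside 1-alpha,25-dihydroxyvitamin D3 at 3 nM final for 16 h. Values were normalized to the 50 nM agonist control and DMSO basal, with IC50 and efficacy from Hill equation fits.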

[7] = target: Vitamin D3 receptor (Homo sapiens) (UniProt P11473); experiment: qHTS assay for small molecule agonists of vitamin D receptor signaling (AID 588543)
Summary of the method: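 VDR-UAS-bla HEK293T cells, 2000/well, 2% charcoal-stripped FBS; compound titration 16 h at 37 C; CCF4 beta-lactamase ratio read. Normalized to 50 nM 1-alpha,25-dihydroxyvitamin D3 (100%) and DMSO; Hill fit gives EC50, efficacy.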

[8] = target: Thyroid hormone receptor beta (Homo sapiens) (UniProt P10828); experiment: qHTS assay for small molecule antagonists of thyroid hormone receptor beta signaling (AID 588547; active = well fitted inhibition curve with a large enough effect in the signal ratio, with a control signal flat, not every such curve was filed as active; the % refers to the signal ratio;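 note: cells stimulated with 0.4 nM T3 agonist during compound exposure; series mostly up to about 77 µM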); settings: TR-UAS-bla HEK293, beta-lactamase ratio, antagonist mode, 18 h
Chain of Thyroid hormone receptor beta (Homo sapiens) (P10828 whole entry, looked up): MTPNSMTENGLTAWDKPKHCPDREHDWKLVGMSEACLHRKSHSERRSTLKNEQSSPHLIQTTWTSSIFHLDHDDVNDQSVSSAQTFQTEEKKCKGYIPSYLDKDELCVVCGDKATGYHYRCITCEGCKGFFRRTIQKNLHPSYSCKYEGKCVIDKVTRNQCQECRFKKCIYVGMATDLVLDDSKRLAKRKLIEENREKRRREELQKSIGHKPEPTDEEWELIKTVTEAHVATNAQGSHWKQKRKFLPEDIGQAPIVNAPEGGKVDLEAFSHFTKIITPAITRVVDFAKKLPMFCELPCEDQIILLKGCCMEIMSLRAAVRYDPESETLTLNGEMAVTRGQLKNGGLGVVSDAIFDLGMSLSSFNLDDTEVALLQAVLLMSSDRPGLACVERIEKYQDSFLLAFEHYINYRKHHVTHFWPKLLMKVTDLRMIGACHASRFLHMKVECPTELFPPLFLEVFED
Summary of the method: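 Inhibition of T3-driven (0.4nM final) beta-lactamase reporter activity was measured over 0.59 nM to 92 uM compound after 18 h at 37 C. The cells were GripTite HEK293 TR-UAS-bla in charcoal/dextran-stripped serum, with CCF4 ratio read-out and IC50 from Hill fits.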

[9] = qHTS assay for small molecule agonists of the antioxidant response element (ARE) signaling pathway (AID 651741; active = well fitted activation curve with a large enough effect in the signal ratio; the % refers to the signal ratio; note: potency is the fitted concentration of half-maximal effect)
Summary of the method: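 Beta-lactamase reporter under ARE control in HepG2 cells, 2,000 per well, was induced by 16 h compound treatment at 37 C. Read-out was fluorescence from LiveBLAzer B/G FRET substrate after 2 h at room temperature.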

[10] = qHTS assay for small molecule activators of the p53 signaling pathway (AID 651743; active = well fitted activation curve with a large enough effect in the signal ratio, not every such curve was filed as active; the % refers to the signal ratio; note: series mostly up to about 92 µM); settings: HCT-116 p53RE-bla, beta-lactamase FRET ratio, 16 h; activation: stronger effect = higher value
Summary of the method: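 After 16 hours compound treatment at 37 C, HCT-116 cells stably expressing p53RE-driven beta-lactamase were loaded with LiveBLAzer B/G FRET substrate for 2 hours at room temperature. Fluorescence intensity served as the p53 activation read-out.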

[11] = target: Cytochrome P450 3A4 (Homo sapiens) (UniProt P08684); experiment: qHTS Assay for Activators of Cytochrome P450 3A4 (AID 885; active = well fitted curve in the direction sought with a large enough effect; an effect the other way counts as inactive or inconclusive; note: nearly all actives have a fitted effect of over 65% in size)
Chain of Cytochrome P450 3A4 (Homo sapiens) (P08684 whole entry, looked up): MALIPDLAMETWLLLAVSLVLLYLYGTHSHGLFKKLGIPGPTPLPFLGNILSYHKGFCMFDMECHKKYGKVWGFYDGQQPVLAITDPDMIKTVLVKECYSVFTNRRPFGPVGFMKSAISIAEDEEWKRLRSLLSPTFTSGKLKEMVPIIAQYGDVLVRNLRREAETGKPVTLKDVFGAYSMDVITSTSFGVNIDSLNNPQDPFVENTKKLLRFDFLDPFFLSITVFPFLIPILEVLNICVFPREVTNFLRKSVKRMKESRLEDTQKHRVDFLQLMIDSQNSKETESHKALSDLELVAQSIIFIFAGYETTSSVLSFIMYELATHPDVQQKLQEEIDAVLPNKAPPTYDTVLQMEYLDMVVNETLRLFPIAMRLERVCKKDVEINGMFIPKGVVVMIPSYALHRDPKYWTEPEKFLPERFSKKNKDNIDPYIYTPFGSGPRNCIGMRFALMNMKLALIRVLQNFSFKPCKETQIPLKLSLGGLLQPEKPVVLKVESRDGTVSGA
Summary of the method: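 CYP3A4 activity: Luciferin-PPXE O-dealkylation, 25uM substrate, 200mM KPO4, RT throughout. Read-out is luciferase luminescence; higher values reflect activation.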

[12] = target: DNA dC->dU-editing enzyme APOBEC-3G (Homo sapiens) (UniProt Q9HC16); experiment: qHTS for inhibitors of Vif-A3G interactions: Validation (AID 588379; active = well fitted curve in the direction sought with a large enough effect; an effect the other way counts as inactive or inconclusive)
Chain of DNA dC->dU-editing enzyme APOBEC-3G (Homo sapiens) (Q9HC16 whole entry, looked up): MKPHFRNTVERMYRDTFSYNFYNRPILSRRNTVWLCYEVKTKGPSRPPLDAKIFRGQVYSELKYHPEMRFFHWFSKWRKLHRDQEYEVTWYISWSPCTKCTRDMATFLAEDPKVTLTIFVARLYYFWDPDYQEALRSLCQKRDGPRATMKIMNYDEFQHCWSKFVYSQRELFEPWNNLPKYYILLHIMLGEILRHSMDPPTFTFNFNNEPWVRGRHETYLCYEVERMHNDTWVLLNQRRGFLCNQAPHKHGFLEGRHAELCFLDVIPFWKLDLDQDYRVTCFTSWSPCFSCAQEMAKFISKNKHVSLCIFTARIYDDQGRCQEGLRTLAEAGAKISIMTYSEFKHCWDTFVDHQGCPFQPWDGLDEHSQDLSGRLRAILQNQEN
Summary of the method: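 Yellow fluorescence (Ex 488, Em 500-530) of Vif-coexpressing HeLa A3G-eYFP cells, scanned by Acumen cytometer, reports blocked A3G degradation. Cells plated at 700/well overnight at 37 deg C before compound addition, then a further overnight compound incubation at 37 deg C.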

Compound | activation [1] [%] | outcome [2] | Potency [3] | activation [4] [%] | Potency [5] | Potency [6] | outcome [7] | activity change % (negative = inhibition) [8] [%] | Potency [9] | activation [10] [%] | Potency [11] | Potency [12]
Cc1ccc(N=Nc2c(O)ccc3ccccc23)c(C)c1 | -2.14 | inactive | inactive | -16.9 | inactive | inactive | inactive | 9.11 | 7.7 µM (active) |  |  | 
CCC/C(=N\OCC)C1=C(O)CC(O)(CC(C)S(=O)(=O)CC)CC1=O (centres undefined) | -4 | inactive |  | -6.04 | inactive | inactive | inactive |  |  | -2.69 |  | 
CC(=O)N(CCN(C(C)=O)C(C)=O)C(C)=O | 11.2 | inactive | inactive | -10.7 |  |  | inactive | -8.71 | inactive | 0.892 |  | 
COC(=O)c1ccccc1S(=O)(=O)NC(=O)Nc1nc(OC(F)F)cc(OC(F)F)n1 | -5.06 | inactive | inactive | -5.76 | inactive | inactive | inactive |  | inactive | -4.45 |  | 
CCCCCCCCCCCCCCCCCC(N)=O | 5.45 |  | inactive | -6.09 | inactive |  | inactive | -14.9 |  | 0.913 |  | 
CC(C)c1ccc2cc(C(C)C)ccc2c1 | -3.98 | inactive |  |  | inactive | inactive | inactive | -11 |  |  |  | 
CC(C)(C)C(O)/C(=C\c1ccc(Cl)cc1)n1cncn1 (centres undefined) | -3.93 |  | inactive | 0.903 | inactive | inactive | inactive |  |  | -2.96 |  | 
O=C1CCCC/C=C/CCCCCCCCCO1 | 0.71 |  | inactive | -15.4 | inactive | inactive |  | -13.1 |  | 0.177 |  | 
CCCCCCCCCC(C)=O | -3.13 | inactive |  | -12.1 |  | inactive | inactive | -10.7 |  |  |  | 
C=C1C(=O)O[C@@H]2C3OC3(C)CC/C=C(\C)CC[C@@H]12 (some centres undefined) |  |  |  |  |  |  |  |  |  |  | inactive | inactive
Cc1cc(=O)cc2oc3cc(N)c(-c4c(C)cc(O)cc4O)c(C)c3nc1-2 |  |  |  |  |  |  |  |  |  |  | inactive | inactive
Nc1cc(Cl)nc(C(=O)O)c1Cl | 6.83 | inactive | inactive |  |  |  |  | 12 | inactive | 1.21 |  | 
COc1ccc(-c2coc3ccc(OC4OC(COC(C)=O)C(OC(C)=O)C(OC(C)=O)C4OC(C)=O)cc3c2=O)cc1 (centres undefined) |  |  |  |  |  |  |  |  |  |  | inactive | inactive
CCc1cccc(C)c1N(C(=O)CS(=O)(=O)O)[C@@H](C)COC | -2.5 |  | inactive |  | inactive | inactive | inactive | -18.4 |  | 3.16 |  | 
C=C(C)C(=O)OCCOC(=O)C(=C)C |  | inactive |  | -0.861 | inactive | inactive | inactive | 17.4 | inactive | -1.01 |  | 
CC(C)(C)c1cccc(C(C)(C)C)c1O |  |  | inactive | -7.64 | inactive |  |  | 16.3 | inactive | -0.526 |  | 
NN(c1ccccc1)c1ccccc1 | 8.8 |  | inactive |  |  | inactive |  | 4.53 |  | -3.49 |  | 
C=Cc1ccccc1Br |  | inactive | inactive | -5.73 |  | inactive | inactive | -5.89 | inactive | -6.55 |  | 
C/C=C/C=C/CCCCCCCO |  |  | inactive | -6.08 | inactive | inactive | inactive | -0.935 | inactive | 7.24 |  | 
CCCCOCCOCCOC(=O)CCCCC(=O)OCCOCCOCCCC |  |  | inactive | -7.36 | inactive | inactive | inactive | -12.6 |  |  |  | 
C=C[Si](OCCOC)(OCCOC)OCCOC |  |  | inactive |  |  | inactive |  |  |  | -3.03 |  | 
CC(=O)/C=C/C1C(C)=CCCC1(C)C (centres undefined) |  |  | inactive |  | inactive | inactive | inactive | 5.94 | inactive | -1.49 |  | 
OCC(CO)(CO)COCC(CO)(CO)CO |  |  | inactive |  | inactive | inactive | inactive | -4.48 |  | -2.73 |  | 
OC1CCC(C2CCCCC2)CC1 (centres undefined) |  |  | inactive |  | inactive |  | inactive | 4.98 | inactive | 3.92 |  | 
Nc1c(N=Nc2ccc(S(=O)(=O)CCOS(=O)(=O)O)cc2)c(S(=O)(=O)O)cc2cc(S(=O)(=O)O)c(N=Nc3ccc(S(=O)(=O)CCOS(=O)(=O)O)cc3)c(O)c12 | 7.7 |  |  |  |  | inactive | inactive | -6.2 | 30.6 µM (active) | -4.94 |  | 
